CYP2C19 activ – human CYP2C19 activators, primary screen, biochemical, luminescence; Cytochrome P450 2C19 (Homo sapiens), P33261; recombinant CYP2C19, luciferin-H EGE luminescence; stronger effect = higher value; 0 = fully inhibited enzyme, 1 = untreated enzyme; activation factor at 5 µM; 96,000 tested, under 10 active;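 active = activation factor of at least 2 at 5 µM in the primary screen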;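 also: 0 = wells with 2.5 mM tranylcypromine and 1 = vehicle-only wells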
CYP2C9 inh – blockers of cytochrome P450 2C9 activity – biochemical, luminescence, ADME assay, primary screen | AID 777, 2007 | CYP2C9 Supersomes, luciferin-H conversion | P11712 | hit rate 20% among 96,000 | inhibition, % at 5 µM;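 active = blocking of liver enzyme CYP2C9 beyond about 50% at 5 µM, limit read from the data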
CYP2C9 act – human CYP2C9 activators, primary screen, biochemical, luminescence. Cytochrome P450 2C9 (Homo sapiens), P11712. recombinant CYP2C9, luciferin-H conversion; stronger effect = higher value; factor 1 = untreated enzyme, 0 = blocked. activation factor at 5 µM. hit rate 1.4% among 96,000. AID 1024, 2008;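 active = activation factor of 2 or more for CYP2C9 at a 5 µM dose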;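 also: 0 = sulfaphenazole-blocked wells and 1 = vehicle-only wells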
sEH activator – soluble epoxide hydrolase activators, primary screen, biochemical, human sEH | hit rate 0.04% among 91,000 | purified human sEH enzymatic activity, activator screen | AID 717, 2007 | activation, % at 2 µM; in the data active = activation above about 37%
Target sequence (P34913 whole entry, looked up): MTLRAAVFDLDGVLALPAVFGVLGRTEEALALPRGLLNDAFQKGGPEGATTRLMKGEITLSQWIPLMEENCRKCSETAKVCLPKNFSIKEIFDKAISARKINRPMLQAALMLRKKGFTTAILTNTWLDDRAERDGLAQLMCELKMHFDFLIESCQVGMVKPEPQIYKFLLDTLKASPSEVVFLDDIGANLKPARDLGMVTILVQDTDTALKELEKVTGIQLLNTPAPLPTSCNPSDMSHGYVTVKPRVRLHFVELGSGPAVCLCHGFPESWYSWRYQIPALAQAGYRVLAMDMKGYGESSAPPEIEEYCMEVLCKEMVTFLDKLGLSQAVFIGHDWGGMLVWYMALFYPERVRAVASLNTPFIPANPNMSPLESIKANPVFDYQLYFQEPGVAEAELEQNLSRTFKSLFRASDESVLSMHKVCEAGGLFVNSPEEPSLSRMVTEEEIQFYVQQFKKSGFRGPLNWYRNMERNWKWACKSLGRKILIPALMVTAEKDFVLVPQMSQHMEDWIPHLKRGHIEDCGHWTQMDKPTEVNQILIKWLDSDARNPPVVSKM
CYP2C19 inh – blockers of cytochrome P450 2C19 activity – biochemical, luminescence, ADME assay, primary screen; CYP2C19 Supersomes, luciferin-H EGE luminescence, 30 min; inhibition, % at 5 µM; hit rate 21% among 96,000; AID 778, 2007;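 active = CYP2C19 inhibition above a set limit at 5 µM in the primary screen, cut at about 50% in these data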;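 also: plate controls were negative control wells for no effect and 2.5 mM tranylcypromine positive control for full effect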
sEH inh – soluble epoxide hydrolase inhibitors, primary screen, biochemical, human sEH | inhibition, % at 2 µM | hit rate 0.34% among 91,000 | recombinant human sEH enzymatic activity assay | Bifunctional epoxide hydrolase 2 (Homo sapiens), P34913; in the data active = inhibition above about 80%
* hit, by the source's call; / = no result shown. Sampled rows, rich in hits. Any-hit rate of the full collection: about 27%.

SMILES | CYP2C19 activ | CYP2C9 inh | CYP2C9 act | sEH activator | CYP2C19 inh | sEH inh
CN(C)/C=N/c1cnc(C(=O)c2ccc(Cl)cc2)n1C | 0.4 | 31.6 | 0.7 | 2.0 | 59.7* | -1.9
Oc1ccc(-n2cnnn2)cc1 | 1.1 | -40.9 | 1.4 | 5.5 | -10.4 | -6.3
Cc1cc(C=O)c(C)n1-c1ccc(N2CCCC2)c([N+](=O)[O-])c1 | 0.3 | 43.6 | 0.6 | -0.6 | 70.2* | 1.0
O=C1c2cccc3c(Nc4ccccc4Cl)c([N+](=O)[O-])cc(c23)C(=O)N1CCO | 0.9 | 23.3 | 0.8 | 4.8 | 14.0 | -6.5
C#CCOc1c(Br)cc(/C=N\NC(=O)CN2CCOCC2)cc1OCC | 0.7 | 58.8* | 0.4 | 5.5 | 31.2 | -3.5
Clc1ccc(-c2noc(COc3ccccc3)n2)cc1 | 0.7 | -7.7 | 1.1 | / | 27.0 | /
CS(=O)(=O)N(CC(=O)NCCC1=CCCCC1)c1ccc2c(c1)OCO2 | 0.4 | 57.3* | 0.4 | -4.7 | 61.9* | 2.3
COc1ccc(CCNS(=O)(=O)c2cn(C)c(=O)n(C)c2=O)cc1 | 0.7 | 4.8 | 1 | 2.3 | 29.4 | -3.9
N#CCCn1cc(C(CC(=O)c2ccc(Br)cc2)C(=O)O)c2ccccc21 (centres undefined) | 0.7 | 57.5* | 0.4 | / | 29.2 | /
COc1ccc2c(c1OC)CN(C)CCc1cc3c(cc1C(O)C2)OCO3 (centres undefined) | 0.2 | -22.7 | 1.2 | / | 79.5* | /
Cc1nn2c3c(cnc2c1-c1ccccc1)C(=O)CC(c1ccccc1)C3 (centres undefined) | 0.6 | 53.8* | 0.5 | 2.9 | 35.9 | 0.0
CCN(CC)c1ccc(C2C(C(=O)OCCOC(C)C)=C(C)NC3=C2C(=O)CCC3)cc1 (centres undefined) | 0.7 | 25.4 | 0.7 | 3.6 | 27.4 | -3.1
Cc1c(C(=O)OCC2CCCO2)[nH]c2c1C(=O)CC(c1ccco1)C2 (centres undefined) | 0.3 | 92.5* | 0.1 | -8.3 | 69.4* | 9.5
CCCCOc1ccc2c(C)cc(=O)oc2c1OCCCC | / | / | / | -3.0 | / | 6.1
O=C(Oc1ccc(-c2nnco2)cc1)N1CCCCC1 | 0.2 | 29.5 | 0.7 | -3.3 | 77.4* | 2.8
CSc1nc2ccc(NC(=O)CSc3nnc(N)s3)cc2s1 | 1 | 70.7* | 0.3 | -2.8 | 1.6 | 4.5
COc1ccc(CN2CCN(S(=O)(=O)c3ccccc3)CC2)c(OC)c1 | 0.5 | 60.2* | 0.4 | 0.7 | 51.6* | -0.3
Cc1cc(C(=O)COc2cccc(-n3cnnn3)c2)c(C)n1-c1ccccc1 | 0.1 | 22.1 | 0.8 | 13.2 | 86.1* | -13.7
O=C1/C(=C/c2ccccc2)Nc2ccccc21 | 0.9 | 28.2 | 0.7 | -6.8 | 6.6 | 10.5
CC1SC(=NC(=O)C(C)N2C(=O)c3ccccc3C2=O)NC1=O (centres undefined) | / | / | / | -1.1 | / | 4.2
COc1cc(CNCCc2ccc(F)cc2)ccc1OCc1ccc(Cl)nc1 | 0.5 | 25.8 | 0.7 | 24.4 | 45.3 | -22.9
Cc1ccccc1Cn1c(=N)n(CC(=O)c2ccco2)c2ccccc21 | 1 | 0.5 | 1 | 7.9 | 3.2 | -9.7
O=C(CCl)N(c1ccccc1)c1c[nH]c2ccccc12 | 0.6 | 94.6* | 0.1 | -1.6 | 44.1 | 5.1
CC1(C)CC(NC(=O)C23CCC(C)(/C(=N/O)C2)C3(C)C)CC(C)(C)N1 (centres undefined) | 1.2 | -9.0 | 1.1 | 2.3 | -20.6 | -3.0
Cc1c(C(=O)OCC(=O)c2ccc3c(c2)OCCO3)oc2ccccc12 | 0.9 | -50.4 | 1.5 | -10.0 | 14.4 | 9.7
SMILES | CYP2C19 activ | CYP2C9 inh | CYP2C9 act | sEH activator | CYP2C19 inh | sEH inh
O=C(COc1ncnc2c(Cl)cc(Cl)cc12)NCCC1=CCCCC1 | 0.6 | 16.8 | 0.8 | -12.5 | 39.3 | 13.7
CCOC(=O)CSc1nnc(-c2ccccc2NC(=O)c2ccccc2)o1 | 1.1 | 12.3 | 0.9 | / | -11.8 | /
O=C(CCC(=O)N1CCN(S(=O)(=O)c2ccc(Cl)cc2)CC1)NC1CCCc2ccccc21 (centres undefined) | 0.5 | 28.2 | 0.7 | -1.1 | 46.8 | 4.6
Cc1onc(-c2ccccc2)c1C(=O)NC(C)C1CCCO1 (centres undefined) | 1 | 3.5 | 1 | -0.5 | 3.2 | 0.5
CCN(c1cccc(C)c1)S(=O)(=O)c1cccc2nsnc12 | 0.1 | 53.3* | 0.5 | / | 88.9* | /
O=C(Cc1c(F)cccc1Cl)NCCCn1ccnc1 | 0.1 | 78.8* | 0.2 | -10.4 | 91.7* | 11.1
CNC(=O)CC12CC3CC(CC(C3)C1)C2 | 1 | 2.6 | 1 | -5.2 | -0.6 | 1.8
COc1cccc(Cn2c(N)c(C#N)c3nc4ccccc4nc32)c1OC | 0.7 | 16.8 | 0.8 | -1.8 | 25.3 | 0.1
CCCNC(=O)Cn1cnc2sc(C(=O)Nc3cc(OC)c(OC)c(OC)c3)c(C)c2c1=O | 0.6 | 48.4 | 0.5 | 14.4 | 37.3 | -12.0
Clc1ccc(CSc2snnc2-c2ccccc2)cc1 | 1.1 | 42.6 | 0.6 | -13.0 | -10.5 | 12.1
Cc1cccc(OCCCCc2c(C)n[nH]c2C)c1 | 0.1 | 75.8* | 0.2 | 9.9 | 89.2* | -9.6
N#Cc1nc(-c2ccc(OCc3ccccc3)cc2)oc1NCc1cccnc1 | 0.9 | 22.4 | 0.8 | 6.4 | 10.0 | -7.8
COC(=O)c1cc(-c2c[nH]c3ccccc23)n[nH]1 | 0.1 | 83.6* | 0.2 | 2.9 | 85.4* | -5.5
Cc1ccc(NN2C(=O)C=C(c3ccc(Cl)cc3)C2=O)cc1 | 1 | 55.6* | 0.4 | 16.2 | -4.6 | -17.8
O=S(=O)(c1ccccc1)N1N=C(c2cccs2)CC1c1ccc(F)cc1 (centres undefined) | 1.1 | -11.9 | 1.1 | -11.7 | -12.3 | 13.8
Cc1ccccc1CN(c1ccc(C(=O)N2CCc3ccccc3C2)cc1)S(C)(=O)=O | 0.5 | 62.7* | 0.4 | 9.4 | 54.8* | -6.4
CCC(=O)N1CCc2cc(S(=O)(=O)CCC(=O)NCc3cccs3)ccc21 | 1 | 4.2 | 1 | -32.6 | 1.6 | 31.0
O=C(NCC1CCCO1)Nc1ccccc1 (centres undefined) | 1 | -8.6 | 1.1 | -18.1 | 3.2 | 19.3
CCOC(=O)c1c(C)n(CC(O)c2ccccc2)c2ccc(O)cc12 (centres undefined) | 0.4 | 59.7* | 0.4 | 13.3 | 63.8* | -15.8
CC(NS(=O)(=O)c1ccc(Cl)cc1)C(c1cccs1)N1CCN(C)CC1 (centres undefined) | / | / | / | 3.8 | / | -0.5
CN(C)c1ccc(-c2nn3c(-c4cccnc4)nnc3s2)cc1 | 0.6 | 10.0 | 0.9 | / | 38.0 | /
COC(=O)c1c(NC(=O)CSc2nnc(-c3ccco3)n2C)sc(C)c1C | / | / | / | 2.9 | / | -3.6
